Results filed as inconclusive are left out. Activity calls are given as the source filed them. Unless noted, calls follow the shape of the dose curve; as a rule, active = well fitted inhibition curve with a large enough effect; inconclusive = small, poorly fitted or top-dose-only effect; inactive = flat fitted curve, though single readings scatter.
Assays:
[1] = qHTS drug screen for cell cycle checkpoint inhibitors in PARPi-resistant BRCA-mutant ovarian cancer cell lines. (AID 1963452; calls by dose curve); details: PEO1/OlaR viability, CellTiter-Glo luminescence, 96 h, stronger effect = lower value
How it was run: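 PEO1, PEO4 and PEO1/OlaR ovarian cancer cells, 600 per well, exposed 96 h at 37C to a dilution series. Viability read by CellTiter-Glo luminescence, normalized to DMSO and empty wells; activity summarized as Z-AUC.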

[2] = qHTS for identification of novel therapeutic agents for treatment of microphthalmiaassociated transcription factor (MiT) renal cell carcinoma (RCC) (AID 1963991; calls by dose curve; also: potency is read from the fitted curve at half-maximal effect); details: CellTiter-Glo, 48 h; for z-score: stronger effect = lower value
How it was run: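 Three TFE3-fusion RCC cell lines (UOK109, UOK124, UOK145), 500 cells/well, were exposed to the 1912-compound MIPE 4.0 library for 48 hours at 37 C. Viability was read by CellTiter-Glo luminescence, normalised to DMSO (100%) and empty wells (0%), with 11-concentration curve fits.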

[3] = qHTS profiling for inhibitors of Plasmodium falciparum proliferation (AID 504749);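 also: 0% = DMSO vehicle and full inhibition = artemisinin control; nearly all actives have a fitted effect of over 60% in size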; details: P. falciparum in erythrocytes, SYBR Green DNA, 72 h
How it was run: (§1)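 In a 72 h erythrocytic culture (37 C, humidified, 5% CO2) at 2.5% hematocrit and 0.3% starting parasitemia, compounds were tested; SYBR Green I in detergent lysis buffer stained parasite DNA overnight.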

3D7 = assay: as above; details: P. falciparum in erythrocytes, SYBR Green DNA, 72 h; series mostly up to 28.7 µM
How it was run: as §1

7G8 = assay: as above; details: P. falciparum in erythrocytes, SYBR Green DNA, 72 h; series mostly up to 28.7 µM
How it was run: as §1

AA1029 = assay: as above; details: P. falciparum in erythrocytes, SYBR Green DNA, 72 h; series mostly up to 28.7 µM
How it was run: as §1

AS120 = assay: as above; details: P. falciparum in erythrocytes, SYBR Green DNA, 72 h; series mostly up to 28.7 µM
How it was run: as §1

ATS189 = assay: as above; details: P. falciparum in erythrocytes, SYBR Green DNA, 72 h; series mostly up to 28.7 µM
How it was run: as §1

ATS95 = assay: as above; details: P. falciparum in erythrocytes, SYBR Green DNA, 72 h; series mostly up to 28.7 µM
How it was run: as §1

C2A = assay: as above; details: P. falciparum in erythrocytes, SYBR Green DNA, 72 h; series mostly up to 28.7 µM
How it was run: as §1

CP185 = assay: as above; details: P. falciparum in erythrocytes, SYBR Green DNA, 72 h; series mostly up to 28.7 µM
How it was run: as §1

CP191 = assay: as above; details: P. falciparum in erythrocytes, SYBR Green DNA, 72 h; series mostly up to 28.7 µM
How it was run: as §1

CP192 = assay: as above; details: P. falciparum in erythrocytes, SYBR Green DNA, 72 h; series mostly up to 28.7 µM
How it was run: as §1

CP194 = assay: as above; details: P. falciparum in erythrocytes, SYBR Green DNA, 72 h; series mostly up to 28.7 µM
How it was run: as §1

[4] = measured here: PEO1 parental Z-AUC
[5] = TFE3-RCC UOK109 viability, measured here: UOK109 Z-AUC
[6] = TFE3-RCC viability, measured here: UOK124 Z-AUC
[7] = TFE3-RCC viability, measured here: UOK145 Z-AUC
[8] = at 12.8 µM (top of the series), parasite line A
[9] = at 12.8 µM (top of the series), parasite line B
[10] = at 28.7 µM (top of the series), parasite line A
[11] = at 28.7 µM (top of the series), parasite line B

For C[C@@H]1O[C@@H](O[C@H]2C[C@@H](O)[C@]3(CO)[C@H]4[C@H](O)C[C@]5(C)[C@@H](C6=CC(=O)OC6)CC[C@]5(O)[C@@H]4CC[C@]3(O)C2)[C@H](O)[C@H](O)[C@H]1O, which Z-AUC [1] is on record?
Its Z-AUC is -1.08 (inactive).

What about the Z-AUC [1, 4] of the same compound?
The Z-AUC was -2.2.

And the Z-AUC ([1]; measured here: PEO4 Z-AUC)?
The Z-AUC was -1.63.

What about the Potency ([2]; TFE3-RCC UOK109 viability) of the same compound?
Its Potency is 16.6 nM (active).

And the z-score [2, 5]?
The z-score was -3.9.

And the z-score [2, 6]?
Its z-score is -2.36.

And the z-score [2, 7]?
Its z-score is -3.38.

Which Z-AUC [1] does the source give for O=P1(NCCCl)OCCCN1CCCl (stereo unspecified) here?
The Z-AUC was 0.293 (inactive).

And the Z-AUC [1, 4]?
The Z-AUC was -0.297.

And the Z-AUC ([1]; measured here: PEO4 Z-AUC)?
Its Z-AUC is -0.293.

And the activity, negative = inhibition [3, 8]?
The activity, negative = inhibition was -2.67% (inactive).

And the activity, negative = inhibition [3, 9]?
The activity, negative = inhibition was 0.405% (inactive).

And the Potency (3D7)?
Its Potency is “inactive”.

And the Potency (7G8)?
The Potency was “inactive”.

And the Potency (AA1029)?
The Potency was “inactive”.

What about the Potency (AS120) of the same compound?
Its Potency is “inactive”.

And the Potency (ATS189)?
Its Potency is “inactive”.

And the Potency (ATS95)?
The Potency was “inactive”.

And the Potency (C2A)?
Its Potency is “inactive”.

And the Potency (CP185)?
Its Potency is “inactive”.

What about the Potency (CP191) of the same compound?
Its Potency is “inactive”.

What about the Potency (CP192) of the same compound?
Its Potency is “inactive”.

And the Potency (CP194)?
Its Potency is “inactive”.

With O=C1CC[C@@]2(O)[C@H]3Cc4ccc(O)c5c4[C@@]2(CCN3CC2CC2)[C@H]1O5 as the compound, how does the Z-AUC [1] read?
Its Z-AUC is -0.771 (inactive).

And the Z-AUC [1, 4]?
Its Z-AUC is -0.291.

And the Z-AUC ([1]; measured here: PEO4 Z-AUC)?
Its Z-AUC is -0.633.

And the z-score [2, 5]?
The z-score was 0.814.

And the z-score [2, 6]?
The z-score was 0.454.

And the z-score [2, 7]?
The z-score was 1.09.

What does the source list for COC[C@H]1OC(=O)c2coc3c2[C@@]1(C)C1=C(C3=O)C2CCC(=O)[C@@]2(C)C[C@H]1OC(C)=O (stereo partly specified)?
Z-AUC [1]: 0.865 (inactive); Z-AUC [1, 4]: 0.666; Z-AUC ([1]; measured here: PEO4 Z-AUC): 0.563

With NCC1(CC(=O)O)CCCCC1 as the compound, how does the Z-AUC [1] read?
Its Z-AUC is 0.463 (inactive).

And the Z-AUC [1, 4]?
The Z-AUC was 0.917.

What about the Z-AUC ([1]; measured here: PEO4 Z-AUC) of the same compound?
Its Z-AUC is -0.172.

And the z-score [2, 5]?
The z-score was 0.318.

And the z-score [2, 6]?
The z-score was 0.516.

And the z-score [2, 7]?
Its z-score is -0.0302.

What about the activity, negative = inhibition [3, 8] of the same compound?
Its activity, negative = inhibition is 5.08% (inactive).

What about the activity, negative = inhibition [3, 9] of the same compound?
Its activity, negative = inhibition is 1.35% (inactive).

What about the Potency (3D7) of the same compound?
The Potency was “inactive”.

What about the Potency (7G8) of the same compound?
The Potency was “inactive”.

What about the Potency (AA1029) of the same compound?
Its Potency is “inactive”.

What about the Potency (AS120) of the same compound?
Its Potency is “inactive”.

What about the Potency (ATS189) of the same compound?
Its Potency is “inactive”.

What about the Potency (ATS95) of the same compound?
Its Potency is “inactive”.

And the Potency (C2A)?
Its Potency is “inactive”.

What about the Potency (CP185) of the same compound?
The Potency was “inactive”.

What about the Potency (CP191) of the same compound?
The Potency was “inactive”.

What about the Potency (CP192) of the same compound?
Its Potency is “inactive”.

And the Potency (CP194)?
Its Potency is “inactive”.

Which Z-AUC [1] does the source give for Cn1c(CCCC(=O)O)nc2cc(N(CCCl)CCCl)ccc21 here?
The Z-AUC was 2 (inactive).

And the Z-AUC [1, 4]?
The Z-AUC was 1.56.

And the Z-AUC ([1]; measured here: PEO4 Z-AUC)?
The Z-AUC was 2.09.

And the z-score [2, 5]?
Its z-score is 1.39.

What about the z-score [2, 6] of the same compound?
The z-score was 2.59.

And the z-score [2, 7]?
Its z-score is 0.899.

What about the activity, negative = inhibition [3, 10] of the same compound?
The activity, negative = inhibition was -26.2% (inactive).

What about the activity, negative = inhibition [3, 11] of the same compound?
Its activity, negative = inhibition is 3.04% (inactive).

What about the Potency (3D7) of the same compound?
Its Potency is “inactive”.

What about the Potency (AA1029) of the same compound?
Its Potency is “inactive”.

And the Potency (AS120)?
The Potency was “inactive”.

What about the Potency (ATS189) of the same compound?
The Potency was “inactive”.

What about the Potency (ATS95) of the same compound?
Its Potency is “inactive”.

And the Potency (C2A)?
The Potency was “inactive”.

And the Potency (CP185)?
Its Potency is “inactive”.

And the Potency (CP191)?
The Potency was “inactive”.

What about the Potency (CP192) of the same compound?
Its Potency is “inactive”.

What about the Potency (CP194) of the same compound?
The Potency was “inactive”.

Which results are given for CN(C)CCN(C)CCc1ccc(Cl)c(Cl)c1?
Z-AUC [1]: 1.45 (inactive); Z-AUC [1, 4]: 1.36; Z-AUC ([1]; measured here: PEO4 Z-AUC): 1.58

What does the source list for CNC(=O)c1ccc(N2C(=S)N(c3ccc(C#N)c(C(F)(F)F)c3)C(=O)C23CCC3)cc1F?
Z-AUC [1]: 1.87 (inactive); Z-AUC [1, 4]: 1.38; Z-AUC ([1]; measured here: PEO4 Z-AUC): 1.39

What does the source list for CC(C)CC(N(C)C)C1(c2ccc(Cl)cc2)CCC1 (stereo unspecified)?
Z-AUC [1]: 0.505 (inactive); Z-AUC [1, 4]: 0.684; Z-AUC ([1]; measured here: PEO4 Z-AUC): 0.647; activity, negative = inhibition [3, 10]: 6.97% (inactive); activity, negative = inhibition [3, 11]: 4.99% (inactive); Potency (3D7): inactive; Potency (7G8): inactive; Potency (AA1029): inactive; Potency (AS120): inactive; Potency (ATS189): inactive; Potency (ATS95): inactive; Potency (C2A): inactive; Potency (CP185): inactive; Potency (CP191): inactive; Potency (CP192): inactive; Potency (CP194): inactive
